The record followed here is PubChem BioAssay (NCATS).

The structures appear in SMILES notation. A number with no mark means an inactive call. Results filed as inconclusive are left out. Activity calls are given as the source filed them. Unless noted, the call rests on the fitted dose curve; in most records, active means well fitted curve in either direction with a large enough effect (not every such curve was filed as active); inconclusive means small, poorly fitted or top-dose-only effect, or another doubt; inactive means flat fitted curve, though single readings scatter. A value given as a limit tells only on which side of the number the result lay.

The nature of assay [1]: AP1 Signaling Pathway (AID 357). Further: on the % scale 0 is the no-effect control and ±100 the full control effect. Conditions: ME-180 AP-1-bla reporter, EGF-induced, beta-lactamase ratio, 5 h; at 17.2 µM (top of the series) unless noted. Put shortly: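 Cells are seeded overnight, exposed to compound titrations and an EC50 level of EGF for 5 hours at 37 °C, then loaded with CCF4 dye for 2.5 hours. Beta-lactamase activity under the AP-1 element is read as a blue/green ratio.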

Assay [2] deals with Cytochrome P450 1A2 (Homo sapiens) (UniProt P05177). Description: p450-cyp1a2 (AID 410; calls by dose curve;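 further: -100% = full effect of reference inhibitor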). Put shortly:
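Inhibition was calculated relative to 57 uM furafylline (full inhibition). The reaction used human CYP1A2 at 20nM with Luciferin-ME at its Km, 100uM, driven by an NADPH-regenerating system for 60 min at room temperature.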

Assay [3] is described as follows: NFAT Signaling Pathway (AID 444).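 Further: carbachol stimulus at about its EC50 of 1 µM final; on the % scale 0 is the no-effect control and ±100 the full control effect.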 The conditions noted are these: Jurkat NFAT-bla M1, carbachol, beta-lactamase ratio, 5 h; at 17.2 µM (top of the series) unless noted. Put shortly:
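Read-out: CCF4 FRET ratio (460 nm/530 nm) after 1 h RT dye loading, used for %activity and AC50 from titration series. Cells: Jurkat NFAT-β-lactamase/M1 line, treated with compound plus 1 uM carbachol for 5 h, 37 °C.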

Assay [4] addresses Glucocorticoid receptor (Homo sapiens) (UniProt P04150). Description: GR-GFP Redistribution (AID 450;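 active means compounds whose dose series gives a full or clear partial fitted curve of increased nuclear translocation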; further: potency means the concentration at half of the fitted maximal effect). The conditions noted are these: U2OS GR-GFP nuclear translocation, laser cytometry, 2 h.
The target is the same in assay [5]. In words: GR-EFC Redistribution (AID 451; calls by dose curve; further: potency means the concentration at half of the fitted maximal effect). Conditions: CHO-K1 GR-EFC translocation, beta-gal luminescence, 2 h. A digest of the protocol:
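Translocation of GR-ED fusion to nuclear EA restores b-gal, read by luminescence after 1 h room-temperature detection. Engineered CHO-K1 biosensor cells, 1,000/well, exposed 2 h at 37 C to titrations up to 46 uM final.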

The target of assay [6] is 3',5'-cyclic-AMP phosphodiesterase 4B (Homo sapiens) (UniProt Q07343). Description: qHTS Assay for Inhibitors of PDE-IV (AID 607; active means well fitted activation curve with a large enough effect in the main read-out, with a control signal flat, not every such curve was filed as active; further: % of control where 0% means no effect). Put shortly: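 ACTOne HEK293 cells carry a modified cAMP-gated CNG channel and express endogenous PDE4; plated 1000 cells/well, compounds up to 22.9 uM final. Membrane-potential dye fluorescence (ex 535/em 590) was read; parental cells received 10 uM forskolin + 100 uM RO 20-1724.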
A general note: qHTS replaces the single test concentration by a dilution series.

Assay [7] addresses Guanine nucleotide-binding protein G(i) subunit alpha-1 (Homo sapiens) (UniProt P63096). In words: qHTS Assay for Inhibitors of RGS12 GoLoco Motif Activity (Green Fluorophore) (AID 879; active means well fitted curve in the direction sought with a large enough effect; an effect the other way counts as inactive or inconclusive;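 further: 0% = labeled peptide with Gαi1 and full inhibition = labeled peptide alone without protein; negative values mean loss of peptide binding seen as reduced polarization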). A digest of the protocol:
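Fluorescence polarization assay: 50 nM Gαi1 with 10 nM FITC-labeled RGS12 GoLoco peptide in 10 mM Tris pH 7.5, 150 mM NaCl, 0.1 mM GDP, 0.05% NP40, 10 min at room temperature with compound.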

A short description of assay [8]: qHTS Assay for Identification of Small Molecule Antagonists for NFkB Signaling Pathway (AID 895; active means well fitted inhibition curve with a large enough effect in the signal ratio, with a control signal flat, not every such curve was filed as active; the % refers to the signal ratio; further: on the % scale 0 is the no-effect control and ±100 the full control effect). A digest of the protocol:
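Beta-lactamase reporter read-out (460 and 530 nm emission ratio, 405 nm excitation, 2 hrs substrate loading RT) after 5 hr stimulation with 10 pM TNF alpha in compound-treated NFkB-bla ME-180 cells in low-serum medium.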

Assay [9] is described as follows: qHTS Assay for Identification of Small Molecule Agonists for Thrombopoietin (TPO) Signaling Pathway (AID 917; active means well fitted curve in the direction sought with a large enough effect; an effect the other way counts as inactive or inconclusive; further: on the % scale 0 is the no-effect control and ±100 the full control effect). Put shortly:
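Reporter: GpIIb promoter–luciferase in murine Ba/F3 expressing human TPO receptor. Pre-starved of IL-3 overnight; compounds with 26 pM TPO, 24 hrs, 37 C/5% CO2; luminescence read.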

For assay [10], the target named is Muscarinic acetylcholine receptor M1 (Rattus norvegicus) (UniProt P08482). In words: qHTS Assay for Antagonists of Acetylcholine Muscarinic M1 Receptor: Kinetic Measurement of Intracellular Calcium Response (AID 943; active means well fitted curve in the direction sought with a large enough effect; an effect the other way counts as inactive or inconclusive;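 further: Fluo-4 calcium signal as peak divided by basal fluorescence over 4 min; nearly all actives have a fitted effect of over 75% in size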). Put shortly: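 Intracellular calcium flux, recorded with Fluo-4 in a kinetic plate reader, served as signal; the response to carbachol at EC80 (100 nM final) was taken as maximal over minimal fluorescence after a 10 min compound pre-incubation in rat M1-CHO cells.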

Assay [11] has the same target. Description: qHTS Assay for Antagonists of Acetylcholine Muscarinic M1 Receptor: Measurement of IP-One Response (AID 944; active means well fitted curve in the direction sought with a large enough effect; an effect the other way counts as inactive or inconclusive; further: nearly all actives have a fitted effect of over 75% in size). A digest of the protocol: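 Steps: plate transfected CHO-M1 cells overnight; add test compound, 10 min; add carbachol (200 nM, EC80) in stimulation buffer with LiCl; incubate 30 min; add labelled IP1 tracer and anti-IP1 antibody in lysis buffer; read HTRF after 10 min.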

In assay [12] the target is Pyruvate kinase (Leishmania mexicana) (UniProt Q27686). Description: qHTS Validation Assay for Inhibitors of Leishmania Mexicana Pyruvate Kinase (AID 945; active means well fitted curve in the direction sought with a large enough effect; an effect the other way counts as inactive or inconclusive;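 further: 0% = DMSO only neutral control wells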). A digest of the protocol: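 Compounds are tested as eight-point concentration series. Reactions contain 0.2 nM LmPYK E451W, 0.5 mM PEP, 0.1 mM ADP, 7 mM MgCl2 and 50 mM KCl at pH 7.2, run 1 h at room temperature, then read by PKLight luminescence.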

For assay [13], the target named is Pyruvate kinase PKM (Homo sapiens) (UniProt P14618). In words: qHTS Assay for Activators of Human Muscle Pyruvate Kinase (AID 954; active means well fitted curve in the direction sought with a large enough effect, not every such curve was filed as active;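 further: 0% = uninhibited enzyme and -100% = no enzyme or full thiadiazolimine inhibition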). Put shortly:
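Luminescence from a luciferase ATP-detection/stop reagent reported PKM2 activity. Reactions contained 0.1 nM purified human enzyme, 0.5 mM PEP, 0.1 mM ADP and 7 mM MgCl2 at pH 7.2, run 1 h at RT.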

Assay [14] addresses Alpha-galactosidase (Coffea arabica) (UniProt Q42656). Description: Counterscreen for Glucocerebrosidase Inhibitors: qHTS Assay for Coffee Bean alpha-Galactosidase at pH 4.5 (AID 957; active means well fitted curve in the direction sought with a large enough effect; an effect the other way counts as inactive or inconclusive;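 further: plate controls were enzyme alone for no effect and no enzyme for full effect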). Put shortly:
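AC50 values derive from Hill-equation modeling of concentration-response data, normalized to no-enzyme and full-activity controls. The pH 4.5 citrate assay used 2 nM coffee bean enzyme and 80 uM fluorogenic substrate for 20 min.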
A general note: A counterscreen serves to expose hits that act by an unwanted route or on another target.

Assay [15] deals with alpha-glucosidase (Oryza sativa, rice) (UniProt Q653V4). Description: Counterscreen for Glucocerebrosidase Inhibitors: qHTS Assay for Rice alpha-Glucosidase at pH 5.0 (AID 997; active means well fitted curve in the direction sought with a large enough effect; an effect the other way counts as inactive or inconclusive;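 further: 0% = full activity with enzyme and -100% = basal without enzyme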). Put shortly: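 Rice alpha-glucosidase (4 nM final) with 400 uM 4-methylumbelliferyl-alpha-D-glucopyranoside in citrate buffer pH 5.0, 20 min at room temperature, stopped at pH 10; fluorescence 365/440 nm, compounds 0.7 nM–77 uM, AC50 from Hill fits.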

A short description of assay [16]: Stat Signaling Pathway (AID 446). A digest of the protocol: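 ME-180 SIE-bla cells; overnight plating; cpd + IL-6 40 pM, 5 h, 37 C; LiveBLAzer 2.5 h RT; 460/530 nm emission ratio. Normalized to 300 pM IL-6 and 125 nM JAK inhibitor controls.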
Assay [17] is described as follows: qHTS Assay for Identification of Small Molecule Agonists for Hypoxia Response Element Signaling Pathway (AID 914; active means well fitted activation curve with a large enough effect in the signal ratio, with a control signal flat, not every such curve was filed as active; the % refers to the signal ratio; further: % of control where 0% means no effect). The conditions noted are these: ME-180 (cervical carcinoma) HRE-bla reporter, beta-lactamase ratio, CoCl2, 17 h; activation: hits give high values. A digest of the protocol:
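A beta-lactamase reporter under hypoxia response element control in ME-180 cells served as the system. Compound titrations plus EC50 CoCl2 ran 17 h at 37 degrees Celsius; AC50 values were fitted from %Activity.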

Assay [18] has as its target Mitogen-activated protein kinase 10 (Mus musculus) (UniProt Q61831). In words: JNK3 AlphaScreen Assay (AID 530). A digest of the protocol:
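Room-temperature AlphaScreen kinase assay; pre-activated HepG2 lysate as JNK3 source, biotin-GST-cJun(1-79) substrate, 10 uM ATP, compound 15 min preincubation.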
(Alpha assays give light when donor and acceptor beads are brought close together.)

The target in assay [19] is Cytochrome P450 2D6 (Homo sapiens) (UniProt P10635). Description: qHTS Assay for Inhibitors and Substrates of Cytochrome P450 2D6 (AID 891; active means well fitted curve in the direction sought with a large enough effect; an effect the other way counts as inactive or inconclusive; further: potency means the concentration at half of the fitted maximal effect; nearly all actives have a fitted effect of over 60% in size). Put shortly:
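Human CYP2D6 (5 nM) with 30 uM Luciferin-ME EGE (at Km) in 100 mM KPO4, compound preincubated 10 min, then NADPH regeneration system for 60 min at room temperature. Luciferin read by luminescence; normalized to 1.43 uM quinidine.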

The target of assay [20] is Alpha-galactosidase (Coffea arabica) (UniProt Q42656). Description: Counterscreen for Glucocerebrosidase Inhibitors: qHTS Assay for Coffee Bean alpha-Galactosidase at pH 5.9 (AID 998; active means well fitted curve in the direction sought with a large enough effect; an effect the other way counts as inactive or inconclusive;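 further: plate controls were uninhibited enzyme for no effect and no-enzyme basal signal for full effect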). Put shortly:
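Compounds were titrated from 0.7 nM to 77 uM against green coffee bean alpha-galactosidase (2 nM) using 80 uM fluorogenic 4-methylumbelliferyl substrate. After 20 min at room temperature, reactions were stopped at pH 10 and read by fluorescence.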

Sequence of 3',5'-cyclic-AMP phosphodiesterase 4B (Homo sapiens) (Q07343 whole entry, looked up): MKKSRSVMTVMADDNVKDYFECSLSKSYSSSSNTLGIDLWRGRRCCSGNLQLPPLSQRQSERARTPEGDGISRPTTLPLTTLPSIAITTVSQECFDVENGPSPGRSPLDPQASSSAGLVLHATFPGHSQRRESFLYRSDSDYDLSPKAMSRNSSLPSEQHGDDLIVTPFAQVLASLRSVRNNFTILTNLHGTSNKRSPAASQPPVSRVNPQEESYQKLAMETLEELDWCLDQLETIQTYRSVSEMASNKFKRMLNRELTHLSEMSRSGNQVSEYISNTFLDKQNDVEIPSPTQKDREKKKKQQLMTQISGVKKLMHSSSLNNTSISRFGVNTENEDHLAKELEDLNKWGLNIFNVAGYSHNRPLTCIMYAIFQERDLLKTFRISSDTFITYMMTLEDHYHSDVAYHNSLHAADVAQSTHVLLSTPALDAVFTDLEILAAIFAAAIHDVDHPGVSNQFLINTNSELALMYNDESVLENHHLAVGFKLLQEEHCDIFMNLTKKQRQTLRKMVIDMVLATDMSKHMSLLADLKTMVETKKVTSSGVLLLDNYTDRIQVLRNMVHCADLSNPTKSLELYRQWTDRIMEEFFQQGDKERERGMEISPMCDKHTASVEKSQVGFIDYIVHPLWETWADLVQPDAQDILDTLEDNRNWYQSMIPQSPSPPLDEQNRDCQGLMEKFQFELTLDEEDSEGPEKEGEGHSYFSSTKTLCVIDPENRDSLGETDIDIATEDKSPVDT
Sequence of Glucocorticoid receptor (Homo sapiens) (P04150 whole entry, looked up): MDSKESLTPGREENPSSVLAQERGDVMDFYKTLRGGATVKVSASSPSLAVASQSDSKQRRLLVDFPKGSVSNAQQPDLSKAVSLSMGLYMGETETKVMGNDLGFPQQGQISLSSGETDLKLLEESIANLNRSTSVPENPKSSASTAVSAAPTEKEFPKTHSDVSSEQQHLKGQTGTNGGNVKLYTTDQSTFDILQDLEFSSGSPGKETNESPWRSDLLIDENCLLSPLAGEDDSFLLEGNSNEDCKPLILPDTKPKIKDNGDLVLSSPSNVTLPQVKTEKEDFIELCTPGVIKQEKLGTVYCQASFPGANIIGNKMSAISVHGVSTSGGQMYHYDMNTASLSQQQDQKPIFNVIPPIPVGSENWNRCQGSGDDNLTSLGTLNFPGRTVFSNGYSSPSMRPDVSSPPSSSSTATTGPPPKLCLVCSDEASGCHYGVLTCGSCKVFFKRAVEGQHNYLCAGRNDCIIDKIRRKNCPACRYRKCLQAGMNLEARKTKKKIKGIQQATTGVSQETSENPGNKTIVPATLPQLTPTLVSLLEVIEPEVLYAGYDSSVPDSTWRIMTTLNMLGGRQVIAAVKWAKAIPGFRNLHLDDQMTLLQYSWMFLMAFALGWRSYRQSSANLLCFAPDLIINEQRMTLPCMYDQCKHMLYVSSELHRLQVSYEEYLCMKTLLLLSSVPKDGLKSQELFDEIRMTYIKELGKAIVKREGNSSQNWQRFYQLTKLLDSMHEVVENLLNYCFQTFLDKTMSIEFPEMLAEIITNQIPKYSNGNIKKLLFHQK
Sequence of Alpha-galactosidase (Coffea arabica) (Q42656 whole entry, looked up): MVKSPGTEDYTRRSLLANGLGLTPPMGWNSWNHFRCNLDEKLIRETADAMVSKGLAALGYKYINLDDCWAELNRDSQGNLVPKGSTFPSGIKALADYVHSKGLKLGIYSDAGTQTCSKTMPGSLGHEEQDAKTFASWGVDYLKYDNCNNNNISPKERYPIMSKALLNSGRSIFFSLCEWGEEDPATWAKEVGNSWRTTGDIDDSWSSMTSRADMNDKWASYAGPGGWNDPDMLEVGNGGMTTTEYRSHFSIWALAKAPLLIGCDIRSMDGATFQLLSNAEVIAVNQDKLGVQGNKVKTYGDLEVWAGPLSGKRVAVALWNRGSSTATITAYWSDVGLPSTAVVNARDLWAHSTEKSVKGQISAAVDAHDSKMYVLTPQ
Sequence of Pyruvate kinase PKM (Homo sapiens) (P14618 whole entry, looked up): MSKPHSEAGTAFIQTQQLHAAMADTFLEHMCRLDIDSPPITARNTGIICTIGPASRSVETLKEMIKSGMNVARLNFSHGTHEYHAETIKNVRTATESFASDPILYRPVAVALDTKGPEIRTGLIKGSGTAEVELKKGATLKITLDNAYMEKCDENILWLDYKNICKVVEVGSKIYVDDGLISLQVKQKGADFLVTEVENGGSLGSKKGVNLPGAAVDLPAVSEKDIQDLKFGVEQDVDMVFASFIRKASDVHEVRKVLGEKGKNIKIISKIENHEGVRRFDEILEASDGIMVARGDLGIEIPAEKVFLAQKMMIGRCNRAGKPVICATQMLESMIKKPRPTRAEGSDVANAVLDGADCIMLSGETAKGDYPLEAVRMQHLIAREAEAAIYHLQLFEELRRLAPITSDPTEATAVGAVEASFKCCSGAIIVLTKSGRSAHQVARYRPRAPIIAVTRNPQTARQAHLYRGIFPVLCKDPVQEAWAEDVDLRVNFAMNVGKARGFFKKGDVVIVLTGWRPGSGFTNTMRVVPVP
Sequence of Pyruvate kinase (Leishmania mexicana) (Q27686 2-499 E452W): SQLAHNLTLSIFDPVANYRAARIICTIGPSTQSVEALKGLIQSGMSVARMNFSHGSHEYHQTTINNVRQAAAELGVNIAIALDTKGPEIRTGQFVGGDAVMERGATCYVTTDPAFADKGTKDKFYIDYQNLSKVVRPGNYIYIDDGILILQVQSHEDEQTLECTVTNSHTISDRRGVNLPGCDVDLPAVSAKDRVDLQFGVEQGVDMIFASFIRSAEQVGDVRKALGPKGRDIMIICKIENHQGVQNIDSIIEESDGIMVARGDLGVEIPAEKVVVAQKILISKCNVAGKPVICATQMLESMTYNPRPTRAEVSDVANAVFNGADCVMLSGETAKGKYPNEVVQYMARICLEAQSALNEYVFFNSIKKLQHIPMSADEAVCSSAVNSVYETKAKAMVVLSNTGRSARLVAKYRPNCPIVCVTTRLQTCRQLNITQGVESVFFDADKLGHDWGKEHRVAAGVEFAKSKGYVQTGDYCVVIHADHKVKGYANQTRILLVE
Sequence of Guanine nucleotide-binding protein G(i) subunit alpha-1 (Homo sapiens) (P63096 whole entry, looked up): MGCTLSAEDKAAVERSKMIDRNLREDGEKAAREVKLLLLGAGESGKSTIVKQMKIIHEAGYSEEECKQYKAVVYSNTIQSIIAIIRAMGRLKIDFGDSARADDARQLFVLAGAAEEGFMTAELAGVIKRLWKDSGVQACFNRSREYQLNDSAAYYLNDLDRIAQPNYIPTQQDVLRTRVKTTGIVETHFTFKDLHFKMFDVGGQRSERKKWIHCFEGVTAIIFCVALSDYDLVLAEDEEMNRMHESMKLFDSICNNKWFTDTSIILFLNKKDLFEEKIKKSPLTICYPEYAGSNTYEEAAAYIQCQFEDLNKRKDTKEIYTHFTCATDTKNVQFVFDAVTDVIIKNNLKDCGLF
Sequence of Muscarinic acetylcholine receptor M1 (Rattus norvegicus) (P08482 whole entry, looked up): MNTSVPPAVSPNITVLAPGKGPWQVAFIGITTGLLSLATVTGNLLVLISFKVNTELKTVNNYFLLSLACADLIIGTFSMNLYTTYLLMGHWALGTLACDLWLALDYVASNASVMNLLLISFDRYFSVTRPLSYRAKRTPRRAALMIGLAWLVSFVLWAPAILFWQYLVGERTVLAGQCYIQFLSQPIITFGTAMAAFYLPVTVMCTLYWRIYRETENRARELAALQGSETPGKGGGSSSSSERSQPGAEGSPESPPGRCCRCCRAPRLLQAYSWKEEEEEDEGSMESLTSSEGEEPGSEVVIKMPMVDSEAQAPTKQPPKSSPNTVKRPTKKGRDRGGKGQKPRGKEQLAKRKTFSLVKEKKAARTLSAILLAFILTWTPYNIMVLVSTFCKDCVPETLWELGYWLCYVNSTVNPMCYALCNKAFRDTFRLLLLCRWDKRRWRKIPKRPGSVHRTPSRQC
Sequence of Cytochrome P450 2D6 (Homo sapiens) (P10635 whole entry, looked up): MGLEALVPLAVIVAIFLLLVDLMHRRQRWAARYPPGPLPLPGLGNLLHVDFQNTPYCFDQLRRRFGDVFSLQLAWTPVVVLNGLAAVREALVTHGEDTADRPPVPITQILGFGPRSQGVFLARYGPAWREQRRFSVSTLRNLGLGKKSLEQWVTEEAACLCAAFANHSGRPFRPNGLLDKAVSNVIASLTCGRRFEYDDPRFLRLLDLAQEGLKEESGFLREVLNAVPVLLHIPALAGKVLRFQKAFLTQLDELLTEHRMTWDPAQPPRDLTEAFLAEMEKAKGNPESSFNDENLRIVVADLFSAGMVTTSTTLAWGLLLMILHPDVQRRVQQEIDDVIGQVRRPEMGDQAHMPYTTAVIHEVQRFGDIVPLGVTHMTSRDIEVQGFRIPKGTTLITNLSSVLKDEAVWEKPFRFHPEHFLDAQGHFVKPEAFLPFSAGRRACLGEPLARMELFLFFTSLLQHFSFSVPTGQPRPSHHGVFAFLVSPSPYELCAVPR
Sequence of Cytochrome P450 1A2 (Homo sapiens) (P05177 whole entry, looked up): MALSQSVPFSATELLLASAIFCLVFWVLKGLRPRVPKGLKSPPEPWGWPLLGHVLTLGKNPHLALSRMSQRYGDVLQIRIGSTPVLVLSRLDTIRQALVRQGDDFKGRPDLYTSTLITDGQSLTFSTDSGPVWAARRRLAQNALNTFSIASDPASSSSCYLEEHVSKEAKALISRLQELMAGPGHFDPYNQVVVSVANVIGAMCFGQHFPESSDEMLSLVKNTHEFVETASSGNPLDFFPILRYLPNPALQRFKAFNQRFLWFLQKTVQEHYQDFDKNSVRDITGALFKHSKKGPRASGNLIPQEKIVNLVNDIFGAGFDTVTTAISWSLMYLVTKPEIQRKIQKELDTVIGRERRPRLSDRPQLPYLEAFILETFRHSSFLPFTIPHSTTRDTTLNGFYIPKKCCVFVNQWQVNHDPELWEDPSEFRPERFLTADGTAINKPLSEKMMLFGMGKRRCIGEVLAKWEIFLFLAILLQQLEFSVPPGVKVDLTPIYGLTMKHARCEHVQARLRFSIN

For `CCN1C[C@]2(C)CC[C@@H](O)[C@]34[C@@H]5CC6[C@@H](OC)C[C@@](O)([C@H]5[C@@H]6O)[C@@H](C[C@@H]23)[C@H]14`, the activity change, negative = inhibition in assay [1] is 5.54% [at 38 µM]; in assay [3], 6.29% [at 38 µM]. The Potency result in [2], in assay [7], in [8], in assay [10], in assay [11] and in [12] was “inactive” in each case. The Potency in assay [4] and in assay [5] was > 46 µM throughout. In addition, the compound was called inactive in assay [6], in [9], in [13], in assay [14] and in assay [15].
Consider `COc1cccc(-n2c(O)c(C=NCCN3CCOCC3)c(=O)[nH]c2=O)c1`, for which the activity change, negative = inhibition in assay [1] was 0.139%; in assay [3], 11%. Moreover, the outcome in assay [16] was inactive. Further, the Potency in assay [4] was > 20.6 µM.
For the compound `O=C1NCCN2CCCC12` (stereo not drawn), the figures for the activity change, negative = inhibition in [1] and in assay [3] were 12% and -0.485%, respectively. Further, the result in [16] was inactive. In [4], the Potency was > 20.6 µM. The activation in assay [17] was 9.17%.
On to `CC(=O)OC1(Cc2ccccc2)CN2CCC1c1ccccc12` (stereo not drawn), for which the activity change, negative = inhibition in assay [1] is -0.0283%; in assay [3] it was -23.5%. For the same compound, the outcome in assay [16] was inactive. The Potency in assay [4] is > 46 µM.
Consider `NC(=NCCC[C@@H](N)C(=O)O)N[N+](=O)[O-]`, for which the activity change, negative = inhibition in [1] is 2.85% [at 38 µM]; in [3], 2.93% [at 38 µM]. In addition, the result in assay [16], in assay [18] and in [6] was inactive. For the same compound, the Potency in assay [4] and in [5] was > 46 µM throughout.
For the compound `COc1ccc2c(c1)[C@]13CCCC[C@@H]1[C@H](C2)N(C)CC3`, the activity change, negative = inhibition was 12% [at 38 µM] in assay [1] and -11.7% [at 38 µM] in assay [3]. For the same compound, the outcome in assay [16], in assay [6], in assay [13], in assay [14], in assay [15] and in assay [20] was inactive. The Potency in [5] was > 46 µM; in assay [19], 2.51 µM (active). For the same compound, the Potency result in [7] and in assay [12] was “inactive” in each case.
As to `COc1ccc2c(c1OC)C(=O)OC2c1c(O)n(C2CCCCC2)c(=O)[nH]c1=O` (stereo not drawn), the figures for the activity change, negative = inhibition in assay [1] and in assay [3] were -13.3% and -3.36%, respectively. In assay [16], the compound was classed as inactive. For the same compound, in assay [4], the Potency is > 20.6 µM.
For `COc1cccc(CN2CCN(C(=O)COc3ccc4ccccc4c3)CC2)c1`, the activity change, negative = inhibition in assay [1] was 2%; in assay [3], 13.9%. Besides, the compound was called inactive in assay [16]. The Potency in assay [4] is > 20.6 µM.
For `O=c1[nH]c(=O)n(Cc2ccco2)c(O)c1C=NCc1ccc2c(c1)OCO2`, in that order: -17.4%, 2.74%, “inactive” and > 20.6 µM.
Take `CC(=C1C(=O)c2ccccc2C1=O)N1CCN(CCN=Cc2c(O)n(C)c(=O)n(C)c2=O)CC1`: the activity change, negative = inhibition in assay [1] is -15.2%; in assay [3], -5.34%. Moreover, in assay [16], the outcome was inactive. For the same compound, in [4], the Potency is > 20.6 µM.
